The values below come from PubChem BioAssay (NCATS).

A number with no mark means an inactive call. Records with an inconclusive call do not appear. Active and inactive are the calls of the source. Unless noted, the call rests on the fitted dose curve; in most records, active means well fitted curve in the direction sought with a large enough effect; inconclusive means small, poorly fitted or top-dose-only effect, or another doubt; inactive means no such curve, though single readings can be large; an effect the other way counts as inactive or inconclusive.

Assay [1] deals with Arylsulfatase A (Homo sapiens) (UniProt P15289). Kind of assay: qHTS screen for enhancers of Arylsulfatase A (ASA1): LOPAC Validation Assay (AID 720538). Further: potency means the concentration at half of the fitted maximal effect. Put shortly:
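MLD patient fibroblasts (SV40, ASA-I179S), 1536-well; adhere 6 hrs; cpd 48h, 37 degree C, 5% CO2; pNCS 0.5mM final in lysis buffer, 14h RT; stop 1N NaOH final; fluor. Ex525/Em598.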
In general terms: In qHTS, concentration-response curves come from the screen itself.

A short description of assay [2]: qHTS for compounds that reverse cellular toxicity of Amyloid beta (A-beta) peptide in yeast: LOPAC Validation Assay (AID 720559).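 Further: plate controls were DMSO for no effect and equimolar ferric chloride plus clioquinol rescue for full effect.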 In a few lines: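 Medium dispensed, compounds pinned, A-beta yeast suspension added; plates held at 30 C for 48 hr; absorbance measured at 600 nm to gauge growth; values scaled between DMSO and FeCl3/clioquinol (equimolar) controls.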

The nature of assay [3]: qHTS for Activators of Parkin Expression: LOPAC Validation Assay (NLuc Reporter) (AID 720572). Put shortly: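 Cells harboring the Parkin-promoter coincidence reporter were treated for 24 h at seven concentrations. NLuc output was measured sequentially after the FLuc channel and scaled between DMSO and positive control values.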
The nature of assay [4]: qHTS for Activators of Parkin Expression: LOPAC Validation Assay (FLuc Reporter) (AID 720573). Put shortly:
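Cells seeded, 24 h; compounds pinned, 7-pt dose response; 24 h at 37 C/5% CO2; volume reduced; FLuc reagent 10 min RT; luminescence read. Normalization: DMSO = 0, positive control = 100%.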

The target in assay [5] is T1, Hexokinase-4 (Homo sapiens) + Glucokinase regulatory protein (Homo sapiens) (UniProt P35557+Q14397). In words: qHTS assay for inhibitors of recombinant human GCK-GKRP interaction: Diaphorase-coupled assay (AID 743205). Put shortly: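 25 mM Hepes pH 7.6, 5 mM glucose, 0.4 mM ATP, 4 U/ml G6PDH; 10 nM each GST-GCK/FLAG-GKRP. Kinetic fluorescence read, 1/min × 30 min. Normalized: DMSO ± enzyme = max/min.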

The target of assay [6] is T1, Hexokinase-4 (Homo sapiens) + Glucokinase regulatory protein (Homo sapiens). Kind of assay: qHTS assay for inhibitors of recombinant human GCK-GKRP interaction: ADP-Glo assay (AID 743206).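 Further: plate controls were DMSO plus enzyme for no effect and no enzyme for full effect.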 In a few lines: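 Pin-transferred compounds meet a 15 nM GST-GCK/15 nM FLAG-GKRP/2 uM S6P mix (dispense concentrations). ATP is then added to 0.4 mM final with 5 mM glucose, and the reaction runs 60 min at room temperature. ADP is quantified luminescently.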

The target is the same in assay [7]. In words: qHTS assay for inhibitors of recombinant human GCK-GKRP interaction: HTRF assay (AID 743207).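 Further: 0% = DMSO with GCK present and -100% = DMSO wells lacking GCK.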 Put shortly: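 5 nM GST-GCK + 5 nM FLAG-GKRP + 2 uM S6P, pH 7.1 buffer (25 mM Hepes, 2 mM MgCl2, 25 mM KCl, 1 mM DTT, Tween/BSA); pin-transferred cpd; anti-FLAG XL665/anti-GST K; 60 min RT; HTRF.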
Assay [8] in a line: qHTS assay for small molecule agonists of the antioxidant response element (ARE) signaling pathway measured by Nrf2-dependant transcriptional activity (AID 720636; active means well fitted curve in the direction sought with a large enough effect in the repeat runs; an effect the other way counts as inactive or inconclusive; further: % of control where 0% means no effect). Put shortly:
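ARE-luc HepG2 cells carrying an Nrf2-responsive luciferase reporter, in medium with 1% dialyzed FBS, exposed to compound for 16 hr at 37 C, 5% CO2. Luminescence read 30 min after ONE-Glo addition.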

Assay [9] in a line: qHTS assay for small molecule agonists of the antioxidant response element (ARE) signaling pathway measured by Nrf2-dependant transcriptional activity - cell viability counter screen (AID 720653; active means well fitted curve in the direction sought with a large enough effect in the repeat runs; an effect the other way counts as inactive or inconclusive; further: on the % scale 0 is the no-effect control and ±100 the full control effect). Particulars: ARE-bla HepG2 viability, CellTiter-Glo ATP luminescence, 16 h; stronger effect = lower value. Put shortly:
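ARE-bla HepG2 cells (2,000/well) rested 5 hrs at 37C/5% CO2, then exposed to compounds in DMSO for 16 hrs. Viability was read in the same wells as intracellular ATP by luminescence, 30 min at room temperature after reagent addition.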

Assay [10] is described as follows: qHTS Assay for Identifying Gametocytocidal Compounds (AID 743244).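 Further: on the % scale 0 is the no-effect control and ±100 the full control effect; actives lower the fluorescent signal which means gametocytes are killed.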 Particulars: P. falciparum 3D7 stage III-V gametocytes, alamarBlue, 72 h; max response: stronger effect = lower value. Put shortly:
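Using 20,000 stage III–V 3D7 gametocytes per well, compounds were incubated 72 h under 37 °C/5% CO2. Viability was then assessed by 24 h alamarBlue reduction, measured fluorometrically at 525/598 nm.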

Assay [11] in a line: qHTS assay for cell viability of HEK293 cells (AID 743288). Further: on the % scale 0 is the no-effect control and ±100 the full control effect; nearly all actives have a fitted effect of over 50% in size. Particulars: ATP luminescence (CellTiter-Glo), 18 h; max response: stronger effect = lower value. In a few lines: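 Viable-cell counts were inferred from luciferase-based ATP content in HEK293 cells seeded at 2,000/well, pre-incubated ≥5 h, then dosed with DMSO-solubilised compounds for 18 h at 37 C.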
Assay [12] can be described thus: qHTS assay for cell viability of the p53RE-bla HCT-116 cell line (AID 743292). Further: nearly all actives have a fitted effect of over 55% in size. Further: potency means the concentration at half of the fitted maximal effect. In a few lines: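 CellSensor p53RE-bla HCT-116 cells (4,000/well) pre-incubated 5 h at 37 C, then exposed to compounds in DMSO for 16 h at 37 C. Viability read as ATP content by CellTiter-Glo luminescence after 30 min at room temperature.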

Chain of Arylsulfatase A (Homo sapiens) (P15289 whole entry, looked up): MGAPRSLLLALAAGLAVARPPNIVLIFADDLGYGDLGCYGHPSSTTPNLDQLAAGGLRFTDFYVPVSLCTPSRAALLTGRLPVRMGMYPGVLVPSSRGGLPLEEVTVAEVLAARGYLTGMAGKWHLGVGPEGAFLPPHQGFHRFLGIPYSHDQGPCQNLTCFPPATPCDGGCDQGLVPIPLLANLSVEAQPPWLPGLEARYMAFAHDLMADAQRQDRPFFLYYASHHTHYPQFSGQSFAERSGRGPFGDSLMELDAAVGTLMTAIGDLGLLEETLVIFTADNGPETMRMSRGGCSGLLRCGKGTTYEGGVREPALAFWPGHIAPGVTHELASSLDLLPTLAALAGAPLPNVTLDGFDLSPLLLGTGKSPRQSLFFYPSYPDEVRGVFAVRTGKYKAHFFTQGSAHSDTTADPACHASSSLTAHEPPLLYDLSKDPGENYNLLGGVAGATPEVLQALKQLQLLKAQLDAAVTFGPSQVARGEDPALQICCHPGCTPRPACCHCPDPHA
T1 sequence (P35557 whole entry, looked up): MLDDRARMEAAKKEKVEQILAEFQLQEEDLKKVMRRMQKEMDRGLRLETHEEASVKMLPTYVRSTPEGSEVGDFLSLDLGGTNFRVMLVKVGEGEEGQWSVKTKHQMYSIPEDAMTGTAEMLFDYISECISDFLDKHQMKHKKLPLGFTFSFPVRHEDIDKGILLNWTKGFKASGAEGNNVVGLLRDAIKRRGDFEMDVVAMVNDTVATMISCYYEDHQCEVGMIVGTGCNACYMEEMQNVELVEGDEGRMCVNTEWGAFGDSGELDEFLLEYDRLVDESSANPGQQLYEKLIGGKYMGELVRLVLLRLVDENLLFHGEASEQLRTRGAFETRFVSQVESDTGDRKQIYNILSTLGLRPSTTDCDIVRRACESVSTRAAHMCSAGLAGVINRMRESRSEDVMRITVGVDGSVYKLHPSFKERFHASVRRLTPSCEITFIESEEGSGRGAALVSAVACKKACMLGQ
T1 sequence (Q14397 whole entry, looked up): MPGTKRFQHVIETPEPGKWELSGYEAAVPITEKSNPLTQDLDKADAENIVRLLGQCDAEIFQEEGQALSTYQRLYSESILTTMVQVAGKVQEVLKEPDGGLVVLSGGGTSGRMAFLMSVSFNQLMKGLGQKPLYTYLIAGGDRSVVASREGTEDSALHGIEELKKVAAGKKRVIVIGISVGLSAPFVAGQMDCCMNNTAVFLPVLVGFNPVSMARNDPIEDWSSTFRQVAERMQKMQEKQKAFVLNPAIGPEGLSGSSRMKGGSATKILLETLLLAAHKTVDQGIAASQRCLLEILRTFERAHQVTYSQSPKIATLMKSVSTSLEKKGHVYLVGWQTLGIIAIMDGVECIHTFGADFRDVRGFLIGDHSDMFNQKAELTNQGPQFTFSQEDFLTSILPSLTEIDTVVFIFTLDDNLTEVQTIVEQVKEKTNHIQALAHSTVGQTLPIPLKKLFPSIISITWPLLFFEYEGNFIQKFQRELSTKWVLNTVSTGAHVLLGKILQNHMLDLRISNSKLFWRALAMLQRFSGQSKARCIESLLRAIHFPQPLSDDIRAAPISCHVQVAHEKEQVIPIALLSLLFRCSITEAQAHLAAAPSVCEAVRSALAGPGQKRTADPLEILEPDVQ

In the case of `CC1=C(C(=O)O)N2C(=O)[C@@H](NC(=O)C(N)C3=CCC=CC3)[C@H]2SC1` (some centres undefined), the Potency entry in assay [1], in [3], in assay [4], in assay [5] and in assay [6] was “inactive” in each case. In assay [2], the result was inactive.

In the case of `Nc1ccc2c3c(cccc13)C(=O)NC2=O`, the Potency in assay [1] was 4.26 µM (active). Moreover, the call in [2] was inactive. For the same compound, the Potency entry in assay [3], in assay [4], in assay [5], in [6] and in assay [7] was “inactive” each time.

Consider `CCC(=O)N1CCN(C(=O)c2ccccc2)CC1`, for which the Potency result in assay [1], in assay [3], in assay [4], in [5] and in assay [6] was “inactive” throughout. Besides, the compound was called inactive in [2].

Consider `CN[C@H](CC(=O)O)C(=O)O`, for which the Potency entry in assay [1], in assay [3], in assay [4], in assay [5], in [6] and in assay [7] was “inactive” throughout. Further, the compound was classed as inactive in [2].

Regarding `O=C(O)c1cc(=O)cc(C(=O)O)[nH]1`, the Potency entry in [1], in [3], in [4], in assay [5], in assay [6] and in assay [7] was “inactive” throughout. Moreover, the result in [2] was inactive.

`c1ccc2nc(C3=NCCN3)ccc2c1`: the Potency entry in assay [1], in assay [3], in [4], in assay [5], in [6] and in assay [7] was “inactive” in each case. Also, in assay [2], the result was inactive.

Turning to `c1ccc(CN2CCC3(CCCc4ccccc43)CC2)cc1`, the Potency result in assay [1], in [3], in assay [4], in [5], in assay [6] and in assay [7] was “inactive” throughout. Moreover, the outcome in assay [2] was inactive.

Turning to `CCCc1c(OCCCOc2ccc(OCC(=O)O)cc2)ccc(C(C)=O)c1O`, the Potency entry in assay [1], in assay [3], in [4], in [5], in assay [6] and in [7] was “inactive” each time. Also, the Potency entry in assay [12] was “inactive”. Further, the compound was called inactive in assay [2] and in [8]. In addition, the results for the max response in [9], in assay [10] and in [11] were 7.96%, 1.52% and -9.62%, respectively.

As for `O[Si](CCCN1CCCCC1)(c1ccc(F)cc1)C1CCCCC1` (centres undefined), the Potency entry in [1], in assay [3], in [4], in [5] and in assay [6] was “inactive” each time. In assay [2], the result was inactive.

`Cn1cc(C(F)(F)F)nc1-c1ccc(OCC(O)CNCCOc2ccc(O)c(C(N)=O)c2)cc1` (centres undefined): the Potency result in assay [1], in [3], in assay [4], in assay [5] and in [6] was “inactive” each time. Also, the outcome in [2] was inactive.

In the case of `C/C(=C\c1ccc(C(=O)O)cc1)c1ccc2c(c1)C(C)(C)CCC2(C)C`, the Potency result in assay [1], in assay [3], in assay [4], in assay [5], in assay [6] and in assay [7] was “inactive” throughout. In addition, the result in [2] and in assay [8] was inactive. The max response in [9] is -1.94%; in assay [10], 19.4%; in [11] it was -16.6%. Besides, the Potency in [12] is 39.8 µM (active).

As for `C=CCN1CCc2cc(O)c(O)cc2C(c2ccccc2)C1` (centres undefined), the Potency result in assay [1], in assay [3], in assay [4], in assay [5], in assay [6] and in assay [7] was “inactive” in each case. Moreover, the compound was called inactive in assay [2].

In the case of `O=C(N[C@@H](Cc1ccccc1)C(=O)CCl)OCc1ccccc1`, the Potency entry in assay [1], in assay [3], in [4], in [5], in assay [6] and in assay [7] was “inactive” throughout. Moreover, the compound was classed as inactive in assay [2].

Regarding `CC(N)(C(=O)O)c1ccc(C(=O)O)cc1` (centres undefined), the Potency entry in assay [1], in [3], in assay [4], in [5], in assay [6] and in assay [7] was “inactive” throughout. The compound was classed as inactive in assay [2].
